This is a sample that favours compounds with a hit; in the whole collection about 3.3% have one here.
MBD2 DNA inh: blocks human MBD2 binding to methylated DNA; 370,000 tested, 0.31% active; inhibition, % at 4.4 µM; TR-FRET, MBD2 binding to methylated oligonucleotide; in the data active means inhibition above about 13%
Target sequence (Q9UBB5 whole entry, looked up): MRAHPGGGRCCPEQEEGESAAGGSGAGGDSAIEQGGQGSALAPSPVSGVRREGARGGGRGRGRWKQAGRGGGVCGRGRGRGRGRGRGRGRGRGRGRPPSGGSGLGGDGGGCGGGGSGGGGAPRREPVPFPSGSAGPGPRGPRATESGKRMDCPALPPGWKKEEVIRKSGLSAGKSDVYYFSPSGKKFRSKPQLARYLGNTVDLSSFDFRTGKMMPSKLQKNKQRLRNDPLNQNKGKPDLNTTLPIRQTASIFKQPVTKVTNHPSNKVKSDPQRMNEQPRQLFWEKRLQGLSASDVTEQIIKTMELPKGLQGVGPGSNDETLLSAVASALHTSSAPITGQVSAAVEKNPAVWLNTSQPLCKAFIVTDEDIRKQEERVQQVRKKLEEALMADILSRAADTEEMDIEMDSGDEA
PfM18AAP inh: PfM18AAP enzyme inhibition. 290,000 tested, 1.2% active. AID 1822. recombinant PfM18AAP, H-Glu-NHMec fluorogenic cleavage. inhibition, % at 7.35 µM;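 active means inhibition above the campaign mean inhibition over all tested compounds plus 3 SD, cut at about 28% in these data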;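 further: 0% = plate median of test compound wells and 100% = 2 mM ZnCl2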
UHRF1 binding: human UHRF1 methylated DNA binding inhibitors | 370,000 tested, 0.75% active | UHRF1 binding to methylated oligo, TR-FRET | AID 687016 | inhibition, % at 4.4 µM | Q96T88; in the data active means inhibition above about 21%;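 further: UHRF1 SRA domain binding a hemimethylated CpG hairpin DNA probe; 0% = median of test compound wells and 100% = reference inhibitor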
PRMT1 FP inh: inhibitors of human PRMT1; inhibition, % at 2.79 µM; 370,000 tested, 1.3% active; recombinant PRMT1, activity-based probe fluorescence polarization; AID 652257; Q99873;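 active means inhibition above about 21% made by adding two undisclosed values, limit read from the data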
PfGluPho inh: PfG6PD (Plasmodium falciparum) enzyme inhibition; PfGluPho enzyme, NADPH resazurin-diaphorase fluorescence; 350,000 tested, 0.78% active; AID 504690; inhibition, % at 20 µM;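 active means inhibition reaching at least a set limit at 20 µM in the primary screen, cut at about 59% in these data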;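 further: 0% = DMSO wells with substrate and 100% = DMSO wells lacking glucose-6-phosphate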
PRMT1 inh conf: confirmation of human PRMT1 inhibitors | shares compounds with PRMT1 FP inh | recombinant His-PRMT1, activity-based probe fluorescence polarization | inhibition, % at 2.79 µM | 3,300 tested, 42% active | AID 687036;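 active means mean inhibition across replicates above the hit cutoff derived for the earlier primary screen, cut at about 22% in these data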
* marks the source's active call; other numbers are inactive results; · = no result shown.

SMILES	MBD2 DNA inh	PfM18AAP inh	UHRF1 binding	PRMT1 FP inh	PfGluPho inh	PRMT1 inh conf
O=C1CC(N2CCC(O)CC2)C(=O)N1c1ccc(Br)cc1 (stereo not drawn)	1	-55	0	57*	-9	2
CSCC(C)N1CCC(n2nccc2NC(=O)CCCc2ccccc2)CC1 (stereo not drawn)	10	2	1	30*	-4	24*
CSc1ccc(-c2cnc(N3CCC(C(N)=O)CC3)s2)cc1	-3	·	-2	0	·	·
CC(=O)Oc1ccc(N2C(=O)CC(N3CCOCC3)C2=O)cc1 (stereo not drawn)	-3	5	0	43*	0	11
S=c1[nH]nc(COc2ccccc2)n1/N=C/c1ccc(Br)s1	-6	13	-3	26*	27	12
COc1ccc(C(=O)NC(=S)NC2CCSC2=O)cc1 (stereo not drawn)	-1	-5	-2	29*	-2	7
CC(C)(C)c1ccc(Oc2ccc(NC(=O)c3ccco3)cn2)cc1	2	-2	-1	29*	12	3
COC(=O)c1ccc2nc(-c3ccco3)c(Cc3ccccc3C(F)(F)F)n2c1	2	·	19	34*	·	16
Cc1cccc2cc3c(N)c(C(=O)N4CCOCC4)sc3nc12	-3	-59	-1	36*	18	12
CN(Cc1ccc(Cl)cc1Cl)C(=O)CCNC(=O)c1ccco1	0	·	3	-1	2	·
O=C(Nc1ccncc1)c1ccc(Cl)c(Cl)c1	4	0	-2	28*	-2	-5
N/C(Cc1cccc2ccccc12)=N\OC(=O)c1ccccc1F	-11	10	-8	49*	1	4
O=c1cc(-c2c(O)c3ccccc3n(Cc3ccccc3)c2=O)[nH][nH]1	-1	1	0	13	-19	·
CC(=O)c1c(C(C)=O)c(C)n(Cc2ccccc2)c1C	2	0	-2	-2	1	·
Cc1ccc(NC(=S)NCC2CCCO2)cc1C (stereo not drawn)	0	1	0	-3	-6	·
COC(=O)[C@]12C[C@H](CC(=O)N3CCOCC3)C(=O)N(Cc3ccccc3)C1=C[C@H](C1CCCC1)O[C@@H]2C	-4	·	-1	2	·	·
CCN1CCc2c(sc(NC(=O)Nc3ccc(Cl)c(Cl)c3)c2C(N)=O)C1	1	9	-5	45*	17	5
CC(C)(C)C(=O)CSc1nc2c(c(-c3cccs3)c1C#N)CCC2	-2	-2	-3	3	22	·
CNC(=O)c1ccc(-c2sc3nc(N4CCOCC4)c4c(c3c2N)CCCC4)o1	0	13	2	8	-4	·
Cc1cc(C)nc(Sc2ncnc(N)c2[N+](=O)[O-])n1	1	50*	3	47*	6	19
CC(C)(C)c1nnc(SCC(=O)c2ccccc2)n(N)c1=O	-2	13	1	75*	8	57*
O=C(COC(=O)c1cc(-c2ccco2)nc2ccccc12)NCc1ccc2c(c1)OCO2	0	6	6	35*	44	19
CC(Nc1cc(N2CCCC2)ccc1[N+](=O)[O-])c1ccccc1 (stereo not drawn)	-5	-10	-1	1	11	·
COc1ccc(NC(=O)CN(C)C(=O)c2ccc3ccccc3n2)cc1	2	·	1	0	3	·
CCC1(C)Cc2c(sc(NC(=S)NC(=O)c3ccccc3)c2C#N)CO1 (stereo not drawn)	3	2	1	15	23	·
SMILES	MBD2 DNA inh	PfM18AAP inh	UHRF1 binding	PRMT1 FP inh	PfGluPho inh	PRMT1 inh conf
C=Cc1ccc(C(=O)N(Cc2ccc(F)cc2)C(C(=O)N(C)C2CCCC2)c2ccc(OC)c(OC)c2)cc1 (stereo not drawn)	3	·	2	3	·	·
COc1ccc(C2c3ccsc3CCN2C(C)=O)cc1 (stereo not drawn)	-2	6	0	-2	-5	·
COc1ccc(S[C@]2(C(=O)N3CCN(c4ncccn4)CC3)CC(=O)N(c3ccc4ccccc4c3)[C@@H]2c2ccc(OC)cc2)cc1	2	·	1	4	·	·
O=C(CCSc1ccc(Br)cc1)c1ccc(O)cc1	3	1	-1	31*	-9	16
COc1ccc(-n2c(SCC(=O)Nc3cc(C)c(NC(=O)c4ccccc4)cc3OC)nnc2-c2ccco2)cc1	-2	·	2	4	·	·
O=C(O)c1ccccc1-c1ccc(/C=C/c2cc(C(F)(F)F)[nH]c(=O)n2)o1	-10	5	-18	29*	-13	25*
N#CCc1c(C#N)c(N)nc(N2CCN(S(=O)(=O)c3ccccc3)CC2)c1C#N	2	-9	-3	14	7	·
COC(=O)C1=C(C)NC(=S)NC1c1ccc(-c2ccccc2C(=O)OC)o1 (stereo not drawn)	4	7	22*	31*	51	17
CC(=NNC(=O)CSc1nnc(-c2ccccc2)n1-c1ccccc1)c1ccc2ccccc2c1	-1	·	-2	-3	·	·
COc1ccc(OC)c(C2C(C#N)=C(N)Oc3cc(N)ccc32)c1 (stereo not drawn)	-5	8	-4	9	-3	·
COc1cc(C(=O)N/N=C/c2ccc(OC(=O)c3ccccc3)c(OC)c2)ccc1O	-4	-3	0	-2	0	·
C=CCn1c(SCc2cccc(C(F)(F)F)c2)nnc1-c1ccc(OC)cc1	4	·	-3	-4	·	·
Cn1c(N)c(C(=O)CSc2nc3ccccc3[nH]2)c(=O)n(C)c1=O	2	-11	5	28*	16	1
CCOC(=O)C1=C(C)N=c2sc(=Cc3ccc(OCC(=O)O)cc3)c(=O)n2C1c1ccc(Cl)cc1 (stereo not drawn)	4	·	-3	42*	·	13
C[n+]1cccc(/C=N/Nc2nc(Cl)c(C#N)c(Cl)c2Cl)c1	-4	8	-3	49*	7	0
O=C(O)C1CSC(c2coc3ccccc3c2=O)N1 (stereo not drawn)	1	29*	1	51*	-2	35*
COC(=O)[C@]12C[C@H](CC(=O)NCc3cccc4ccccc34)C(=O)N(CCc3ccc(OC)c(OC)c3)C1=C[C@H](COCc1ccccc1)O[C@@H]2C	-5	·	-4	3	·	·
Fc1ccc(-c2nc3n(n2)Cc2ccccc2-3)cc1	0	4	-1	1	45	·
Nc1c(C(=O)N/N=C/c2cccnc2)oc2nc(-c3ccco3)cc(-c3ccco3)c12	4	17	17	46*	22	3
O=C(NCC(c1ccccc1)c1ccccc1)[C@H](Cc1c[nH]c2ccccc12)NC1(C(=O)NC2CCCCC2)CCN(Cc2ccccc2)CC1	-1	·	1	-5	·	·
CCOC(=O)C(C(C)=O)c1c(Br)c(O)c(O)c2c(C(=O)c3ccc(C)cc3)coc12 (stereo not drawn)	-5	47*	-1	40*	25	18
CC1=C(C(=O)O)N2C(=O)C(NC(=O)c3ccn(C)n3)C2SC1 (stereo not drawn)	-5	19	-3	6	58	·
CC1=Nc2nc(N3CCCCCC3)c(C#N)c3c4c(nc(c23)N1)N(c1ccc2ccccc2c1)C(=O)C4	·	·	·	·	-18	·
CC(=O)c1ccc(S(=O)(=O)N2CCN(C(=O)CN3C(=O)NC4(CCCC4)C3=O)CC2)cc1	2	·	2	2	-14	·
COC(=O)[C@@]1(Cc2ccc(OC)cc2)[C@H]2c3cc(C(=O)N4CCCC4)n(Cc4ccc(C)o4)c3C[C@H]2CN1C(=O)c1ccccc1	4	-7	1	39*	·	3

Source: PubChem BioAssay (several laboratories)
